39 compounds from PubChem BioAssay (Tox21) can be followed below.

Structures are written as SMILES. Inconclusive results are not listed. Unmarked numbers belong to inactive results. Calls follow the shape of the dose curve; as a rule, active = well fitted inhibition curve with a large enough effect in the repeat runs; inconclusive = weak or mixed curves; inactive = no such curve, though single readings can be large or run the other way.
% is scaled to controls: 0 for no effect and ±100 for the full control effect.

The target of the experiment is Androgen receptor (Homo sapiens) (UniProt P10275). Kind of experiment: qHTS assay to identify small molecule antagonists of the androgen receptor (AR) signaling pathway using the MDA cell line in the presence of 0.5 nM R1881 (AID 1259243). Also: nearly all actives have a fitted effect of over 50% in size. Particulars: MDA-kb2 MMTV-luciferase, R1881 0.5 nM, 16 h; series mostly up to 42.5 µM; activity, negative = inhibition: at the top concentration. From the text: U.S. Tox21 Program National Center for Advancing Translational Sciences [NCATS] NIH Chemical Genomics Center [NCGC] U.S. Environmental Protection Agency [EPA] National Institutes of Environmental Health Sciences [NIEHS] National Toxicology Program [NTP] U.S. Food and Drug Administration [FDA] Tox21 Assay Overview: Androgen receptor (AR) is an important member of the nuclear receptor family. Its signaling plays a critical role in AR-dependent prostate cancer and other androgen related diseases. Considerable attention has been given in the past decades to develop methods to study and screen for the environmental chemicals that have the potential to interfere with metabolic homeostasis, reproduction, developmental and behavioral functions. Therefore AR binding assay for screening androgen antagonists can be used to identify potential endocrine disruptors. MDA-kb2 cells (from ATCC, deposited by Wilson et al.) were used to screen for AR inhibitors against Tox21 compound libraries. These cells are human breast carcinoma cells that were stably transfected with a luciferase reporter gene under control of the MMTV promoter that contains response elements for both androgen receptor (AR) and glucocorticoid receptor (GR). The current screening for identification of AR inhibitors against Tox21 libraries used lower concentration (0.5 nM) of R1881 as a stimulator.
Androgen receptor (Homo sapiens), sequence (P10275 whole entry, looked up): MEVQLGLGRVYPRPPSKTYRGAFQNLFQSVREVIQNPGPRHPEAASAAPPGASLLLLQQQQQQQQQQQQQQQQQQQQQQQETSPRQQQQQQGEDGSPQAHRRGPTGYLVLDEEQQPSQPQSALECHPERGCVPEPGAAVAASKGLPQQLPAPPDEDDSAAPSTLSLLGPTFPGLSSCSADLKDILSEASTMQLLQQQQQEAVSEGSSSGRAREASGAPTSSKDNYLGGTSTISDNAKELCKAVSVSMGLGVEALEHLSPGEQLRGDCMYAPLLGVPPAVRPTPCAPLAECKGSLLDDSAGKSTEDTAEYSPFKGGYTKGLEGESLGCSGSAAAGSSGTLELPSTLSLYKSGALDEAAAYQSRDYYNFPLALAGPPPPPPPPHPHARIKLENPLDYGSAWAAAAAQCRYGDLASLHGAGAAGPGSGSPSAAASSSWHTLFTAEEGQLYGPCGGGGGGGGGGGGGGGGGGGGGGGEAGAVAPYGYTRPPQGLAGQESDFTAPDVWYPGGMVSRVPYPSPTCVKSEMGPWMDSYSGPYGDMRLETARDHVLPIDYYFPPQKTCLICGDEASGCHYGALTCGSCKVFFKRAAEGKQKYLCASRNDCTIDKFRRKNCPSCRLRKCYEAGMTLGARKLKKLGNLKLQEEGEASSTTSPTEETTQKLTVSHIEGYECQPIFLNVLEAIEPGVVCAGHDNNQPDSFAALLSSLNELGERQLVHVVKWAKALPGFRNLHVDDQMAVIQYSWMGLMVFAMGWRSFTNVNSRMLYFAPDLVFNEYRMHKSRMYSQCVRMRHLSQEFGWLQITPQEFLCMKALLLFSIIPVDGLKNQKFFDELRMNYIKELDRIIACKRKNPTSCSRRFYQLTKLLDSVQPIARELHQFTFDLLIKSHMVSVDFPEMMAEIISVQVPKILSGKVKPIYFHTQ
Tox21 Assay Protocol Summary: MDA-kb2 cells (cells cultured without CO2) were dispensed at 3,000 cells/well in 4 uL of culture medium into white wall/solid-bottom 1536-well plates (Corning Life Sciences, Corning, NY) using a Multidrop Combi (ThermoFisher Scientific, Waltham, MA) dispenser. After the assay plates were incubated at a 37C and 0% CO2 for 5 hr, 23 nL of compounds dissolved in DMSO, positive controls or DMSO only was transferred to the assay plate by a Pintool station (Kalypsys, San Diego, CA). The transfer of compounds was followed by the addition of 1 uL of 0.5 nM (final concentration) agonist (R1881)/culture medium using a Flying Reagent Dispenser (FRD, Aurora Discovery, San Diego, CA). The plates were incubated at 37C and 0% CO2 for 16 hr. For luciferase reporter gene assay, 4 uL of ONE-Glo reagent (Promega Corporation, Madison, WI) was added to each well using the FRD and after 30 min incubation at room temperature luminescence intensity was measured using ViewLux plate reader (PerkinElmer, Shelton, CT).
Take `O=C(O)c1ccc(OCCN2CCCCC2)cc1`: the “activity, negative = inhibition” value was 0.581%. In the case of `C=CCCCCCCCCCCC` it was 5.11% [at 8.39 µM]; in that of `CC(=O)OC[C@H]1O[C@@H](OC(C)=O)[C@H](OC(C)=O)[C@@H]1OC(C)=O`, 0.87%. Consider `O=S(=O)(O)SSS(=O)(=O)O`, for which the “activity, negative = inhibition” value was 0.543% [at 92.4 µM]. With `CCCCCCCCCCCCCCCCI`, the “activity, negative = inhibition” value was 3.86% [at 19 µM]. In the case of `CC(=O)OC(C(=O)c1ccccc1)c1ccccc1` (centres undefined) it was -15.1% [at 92.4 µM]; in that of `O=C(O)c1ccccc1C(=O)OCc1ccccc1`, 24.5% [at 92.4 µM]; in that of `CCNC(=O)/C=C/c1cccc(Br)c1`, 1.25%.

Take `Cc1ncc([N+](=O)[O-])n1CC(O)CCl` (centres undefined): the “activity, negative = inhibition” value is 0.249%. For `COc1cc([N+](=O)[O-])ccc1N`, the “activity, negative = inhibition” value is -19.5% [at 92.4 µM]. In the case of `CCCCCCCCCCCCCC(=O)OC` it was 4.7% [at 92.4 µM]; in that of `Nc1cc(C(=O)O)ccc1Cl`, 0.0256% [at 92.4 µM]. `C=CCOCC(O)CCl` (centres undefined): the “activity, negative = inhibition” value is -2.53% [at 92.4 µM]. `COc1ccc(/C=N/NC(=O)c2ccncc2)cc1OC`: the “activity, negative = inhibition” value was 4.32%. Then `NCCc1ccn[nH]1`, with 24.7%; and `CNC(=O)NC`, with -4.49% [at 92.4 µM]. Turning to `Cc1nc2n(c(=O)c1CCN1CCC(C(=O)c3ccc(F)cc3)CC1)CCS2`, the “activity, negative = inhibition” value was -24.5%.

`COc1cccc2sc(N)nc12`: the “activity, negative = inhibition” value is 39.1% [at 92.4 µM]. Then `CCCOCCOCCOCCO`, with -5.51% [at 92.4 µM]; and `O=c1[nH]c(=O)c2ccccc2o1`, with 1.52%; and `CC(C)COC(=O)COc1ccc(Cl)cc1Cl`, with 0.65% [at 92.4 µM]. Then `CN[C@@H]1[C@H](O)[C@H](NC)[C@H]2O[C@@]3(O)C(=O)C[C@@H](C)O[C@H]3O[C@@H]2[C@H]1O`, with 34.9%. For the compound `CCCCC(CC)CNC(=O)CC(C)OC(=O)CCC(=O)O` (centres undefined), the “activity, negative = inhibition” value was 8.55%. Take `Nc1ccc(S(=O)(=O)Nc2ccccn2)cc1`: the “activity, negative = inhibition” value is 9.39%. Then `CCCCC[Si](OCC)(OCC)OCC`, with 3.02% [at 92.4 µM]; and `Cn1c(=O)c2c(ncn2CC2OCCO2)n(C)c1=O`, with -7.92%; and `OC(CCN1CCCCC1)(c1ccccc1)c1ccccc1`, with 4.06%. In the case of `O=C(CN1CCN(Cc2ccc3c(c2)OCO3)CC1)N1c2ccccc2Sc2ccccc21` it was -0.943%; in that of `O=C(O)c1ccccc1C(=O)Nc1ccc(S(=O)(=O)Nc2nccs2)cc1`, -4.22%; in that of `O=C1OC(=O)c2cc(Oc3ccc4c(c3)C(=O)OC4=O)ccc21`, 0.541% [at 92.4 µM].

With `CCCCCCCCCCC`, the “activity, negative = inhibition” value was 9.27% [at 92.4 µM]. Then `CCN(CC)C(=O)C1CN2CCc3cc(OC)c(OC)cc3C2CC1OC(C)=O` (centres undefined), with -7.65%. In the case of `Nc1ccnc(=O)[nH]1` it was -8.05% [at 92.4 µM]; in that of `CCCCCCCCCCCCCCCCCCN(C)C`, 14.9%.

Consider `CC(=O)N1CCN(c2ccc(O)cc2)CC1`, for which the “activity, negative = inhibition” value is 6.4%. Then `O=CN1CCOCC1`, with -10.1% [at 92.4 µM]; and `COC(OC)C(C)c1ccccc1` (centres undefined), with 6.17% [at 92.4 µM]. In the case of `COCC(=O)Nc1c(I)c(C(=O)NCC(O)CO)c(I)c(C(=O)N(C)CC(O)CO)c1I` (centres undefined) it was 10.2%. In the case of `CCC(C)(C)C1CCC(=O)CC1` it was -3.28% [at 92.4 µM].
